Unmarked numbers belong to inactive results. Results filed as inconclusive are left out. Active and inactive are the calls of the source. Calls come from the whole dose curve; as a rule, active = well fitted curve in the direction sought with a large enough effect; inconclusive = small, poorly fitted or top-dose-only effect, or another doubt; inactive = no such curve, though single readings can be large; an effect the other way counts as inactive or inconclusive. *1 amine or outer side, *2 acyl side, *3 side chain or, on linkers, in order; H or OH if unused. Where a SMILES comes first, the peptide text is derived from it. Bridges are numbered along the chain shown (N, C = ends). Roman numbers before positions name the chains, in order. [ ]: non-standard residue; d: D form. ξ: configuration not given here. Actinocin(9to1) = Cc1c2oc3c(C)ccc(C(=O)[*:1])c3nc-2c(C(=O)[*:2])c(N)c1=O; ξNMeV = CNC(C(=O)O)C(C)C; ξV = CC(C)C(N)C(=O)O; Sar = CNCC(=O)O

Experiment [1] in a line: Tertiary RLuc qRT-PCR qHTS assay for Zika virus inhibitors (AID 1347169). Note: nearly all actives have a fitted effect of over 55% in size. Note: potency is the fitted concentration of half-maximal effect. The essentials: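 Vero cells (1,000/well) infected with recombinant ZIKV-RLuc (Cambodian) at MOI 1-2 after compound addition, 48-72 hrs at 37 degrees C. Live-cell Renilla luciferase substrate added; luminescence read after 1-1.5 hrs.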
A short description of experiment [2]: OV-KATE Cancer Cell Toxicity qHTS against the NCATS CANVASS Library (AID 1347345). Note: % is set by controls: 0 for no effect and ±100 for the full control effect. The essentials: (§1)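 Quantitative HTS format: an 11-concentration series was applied to 1000 cells/well following a 4-hour attachment. Cultures ran 72 hours before ATP luminescence detection by CellTiter-Glo.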
Experiment [3] can be described thus: HPAF-II Cancer Cell Toxicity qHTS against the NCATS CANVASS Library (AID 1347346). Note: nearly all actives have a fitted effect of over 55% in size. Note: potency is the fitted concentration of half-maximal effect. In a few lines: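 1000 HPAF-II cells/well; 4 h pre-incubation; 11-pnt compound titration; 72 h, 37 degrees C/5% CO2; CellTiter-Glo, 15 min RT; luminescence read.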
Background: Quantitative high-throughput screening tests each substance at several concentrations.

Experiment [4] is described as follows: OV-SAHO Cancer Cell Toxicity qHTS against the NCATS CANVASS Library (AID 1347348). Note: series mostly up to about 38 µM; % is set by controls: 0 for no effect and ±100 for the full control effect; nearly all actives have a fitted effect of over 55% in size. The essentials:
as §1

A short description of experiment [5]: SW1088 Cancer Cell Toxicity qHTS against the NCATS CANVASS Library (AID 1347350). Note: nearly all actives have a fitted effect of over 75% in size. The note with it: outcome: dose series up to 38.3 µM. In a few lines:
as §1

The nature of experiment [6]: U-118MG Cancer Cell Toxicity qHTS against the NCATS CANVASS Library (AID 1347351). Note: series mostly up to about 38 µM; % is set by controls: 0 for no effect and ±100 for the full control effect. In a few lines:
as §1

A short description of experiment [7]: COV-362 Cancer Cell Toxicity qHTS against the NCATS CANVASS Library (AID 1347352). Note: series mostly up to about 38 µM; % is set by controls: 0 for no effect and ±100 for the full control effect. In a few lines:
(§2)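 1000 cells/well, 4 h pre-incubation 37 °C/5% CO2; 11-pnt titration; 72 h; CellTiter-Glo 15 min RT, luminescence.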

Experiment [8] is described as follows: A2780 Cisplatin Sensitive Ovarian Cancer Cell Toxicity qHTS against the NCATS CANVASS Library (AID 1347353). Note: nearly all actives have a fitted effect of over 60% in size. As to conditions: outcome: dose series up to 46.1 µM. In a few lines:
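750 cells/well, 4 h settle; 11-pt cpd titration; 72 h, 37 °C, 5% CO2; ATPLite 10 min RT; luminescence read.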

Experiment [9] can be described thus: UWB1.289-WTBRCA1 Cancer Cell Toxicity qHTS against the NCATS CANVASS Library (AID 1347354). Note: % is set by controls: 0 for no effect and ±100 for the full control effect. The essentials:
as §2

Experiment [10] is described as follows: HEK-293 Cancer Cell Toxicity qHTS against the NCATS CANVASS Library (AID 1347355). Note: series mostly up to about 46 µM; nearly all actives have a fitted effect of over 65% in size. As to conditions: outcome: dose series up to 46.1 µM. The essentials: as §2
A short description of experiment [11]: HPAF-II 24hr Apoptosis Induction qHTS against the NCATS CANVASS Library (AID 1347356). Note: 0% is about no effect. In a few lines:
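500 HPAF-II cells/well; compounds in 11-pnt qHTS; 24 h, 37 C/5% CO2; Caspase-Glo 3/7 added, 15 min RT dark; luminescence read. Doxorubicin control.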

Experiment [12] is described as follows: HEK293 18hr Apoptosis Induction qHTS against the NCATS CANVASS Library (AID 1347357). Note: 0% is about no effect. In a few lines: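 HEK293 cells (500/well, DMEM + 10% FBS) treated with an 11-point series for 18 h at 37 degrees C. Caspase-3/7 activity read by Caspase-Glo luminescence after 15 min at room temperature.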
A short description of experiment [13]: HPAF-II 12hr Apoptosis Induction qHTS against the NCATS CANVASS Library (AID 1347358). Note: 0% is about no effect. The essentials: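 Caspase-Glo 3/7 luminescence (DEVD substrate) reports caspase activity in HPAF-II cells after 12 h compound treatment at 37 degrees C. Compounds were tested in an 11-point series. Doxorubicin served as control.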
Experiment [14] can be described thus: HEK293 24hr Apoptosis Induction qHTS against the NCATS CANVASS Library (AID 1347359). Note: 0% is about no effect. The essentials: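 Caspase-3/7 activation measured as luminescence from the DEVD-based Caspase-Glo reagent, 15 min at room temperature, following 24-hour compound treatment of HEK293 cells.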
The nature of experiment [15]: HPAF-II 18hr Apoptosis Induction qHTS against the NCATS CANVASS Library (AID 1347360). Note: 0% is about no effect. In a few lines: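 HPAF-II cells at 500/well were exposed for 18 h at 37 C to an 11-point compound series. Caspase-3/7 activity was read by Caspase-Glo luminescence after 15 min at RT.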
Experiment [16] can be described thus: HEK293 12hr Apoptosis Induction qHTS against the NCATS CANVASS Library (AID 1347361). Note: 0% is about no effect. The essentials:
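HEK293 cells (500/well) were exposed to an 11-point qHTS concentration series for 12 hours at 37 degrees C. Caspase-3/7 activity was then read by DEVD-substrate luciferase luminescence after 15 min at room temperature.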

The subject of experiment [17] is NAD(P)H diaphorase (Clostridium kluyveri). Kind of experiment: Diaphorse counterscreen qHTS: Assay Interference Panel against the NCATS CANVASS Library (AID 1347362). Note: 0% is about no effect. The essentials:
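Counterscreen for coupling-enzyme interference: resorufin fluorescence from resazurin/NADH turnover, read after 5 min at room temperature. Compounds were tested over an 11-point series after 15 min dark preincubation with diaphorase in PBS-Tween.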
On the technique in general: A counterscreen serves to expose hits that act by an unwanted route or on another target.

The target in experiment [18] is Luciferin 4-monooxygenase (Photinus pyralis) (UniProt P08659). Kind of experiment: Firefly luciferase counterscreen qHTS: Assay Interference Panel against the NCATS CANVASS Library (AID 1347363). Note: series mostly up to about 57 µM; 0% is about no effect. In a few lines:
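Luminescence inhibition readout: compounds (11-point qHTS) sat 15 min at room temperature with substrate mix (0.013 mM luciferin and ATP), then firefly luciferase was added and signal read 5 min later.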

Experiment [19] can be described thus: KB-8-5-11 Cancer Cell Toxicity qHTS against the NCATS CANVASS Library (AID 1347364). Note: nearly all actives have a fitted effect of over 75% in size. The note with it: outcome: dose series up to 46.1 µM. The essentials:
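CellTiter-Glo luminescence after 72 h exposure; 500 KB-8-5-11 cells/well, DMEM/10% FBS, 37C, 5% CO2; compounds in 11-pt qHTS. Follow-up confirmation included medium with 1uM tariquidar.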

Experiment [20] is described as follows: UWB1.289 Cancer Cell Toxicity qHTS against the NCATS CANVASS Library (AID 1347347). Note: series mostly up to about 38 µM; % is set by controls: 0 for no effect and ±100 for the full control effect; nearly all actives have a fitted effect of over 60% in size. The essentials: as §1

Luciferin 4-monooxygenase (Photinus pyralis), sequence (P08659 whole entry, looked up): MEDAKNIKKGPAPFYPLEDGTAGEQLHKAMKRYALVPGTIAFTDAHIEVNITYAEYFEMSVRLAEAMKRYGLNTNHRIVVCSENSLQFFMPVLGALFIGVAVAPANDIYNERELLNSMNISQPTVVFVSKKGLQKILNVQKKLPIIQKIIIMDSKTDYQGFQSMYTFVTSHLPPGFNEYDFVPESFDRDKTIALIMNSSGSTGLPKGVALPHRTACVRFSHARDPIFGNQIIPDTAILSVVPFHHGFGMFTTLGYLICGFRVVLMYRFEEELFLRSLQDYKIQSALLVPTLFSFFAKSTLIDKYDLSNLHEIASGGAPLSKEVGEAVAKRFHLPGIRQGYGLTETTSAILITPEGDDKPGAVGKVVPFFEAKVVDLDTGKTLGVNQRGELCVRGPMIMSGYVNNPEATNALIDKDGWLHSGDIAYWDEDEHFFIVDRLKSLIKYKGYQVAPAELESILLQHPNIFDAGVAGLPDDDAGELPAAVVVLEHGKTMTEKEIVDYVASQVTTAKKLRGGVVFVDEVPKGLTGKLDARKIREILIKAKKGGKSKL

On to `O=C(O)c1cc(O)c2cccc(O)c2c1O[C@@H]1O[C@H](CO)[C@@H](O)[C@H](O)[C@H]1O`, for which the Potency result in [1] was “inactive”.
Still for that read-out and setting: to `O=S(=O)(O)c1ccc2c(N=Nc3ccc(S(=O)(=O)O)c4ccccc34)c(O)c(S(=O)(=O)O)cc2c1` belongs “inactive”; to `CCOc1ccc(-c2ccc(Cn3c(CC(C)(C)C(=O)O)c(SC(C)(C)C)c4cc(OCc5ccc(C)cn5)ccc43)cc2)cn1`, 5.23 µM (active).
The same measure, in the same setting: with `CC(C)c1cc2c(c(O)c1O[C@@H]1O[C@H](CO)[C@@H](O)[C@H](O)[C@H]1O)CC1(O)CCC(O)C(C)(C)C1CC2` (stereo partly drawn) the entry was “inactive”; with `CC12CCC3C(C)(C)C(O)CCC3(C)C1Cc1c(oc(C(=O)O)cc1=O)O2` (stereo not drawn), “inactive”; with `COc1cccc(-n2nc(C(=O)O)cc2-c2ccc(C3CCCCC3)c(Cl)c2)c1`, 18.6 µM (active).
As for `O=S(=O)(O)c1cc(O)c2c(N=Nc3ccc(Nc4ccccc4)c4c(S(=O)(=O)O)cccc34)cc(S(=O)(=O)O)cc2c1`, the activity change, negative = inhibition in experiment [1] was -4.11% [at 1.74 µM].
In the case of `CC(C)C(=O)c1cn(CC(=O)COc2ccc(Oc3ccccc3)cc2)c2ccc(C(=O)O)cc12`, the Potency in experiment [1] was 18.6 µM (active).
Same read-out and setting: with `CC(=O)c1c(C)cc(O)cc1O[C@@H]1O[C@H](CO)[C@@H](O)[C@H](O)[C@H]1O` the entry was “inactive”; with `CCCCS(=O)(=O)Nc1ncnc(OCCOc2ncc(Br)cn2)c1-c1ccc(Br)cc1`, “inactive”.
Consider `C=C1CC23CCC4[C@@](C)(CCC[C@@]4(C)C(=O)O)C2CCC1C3` (stereo partly drawn), for which, in experiment [1], the Potency entry was “inactive”.
The same measure, in the same setting: to `CC(C)(O)/C=C1/C(=O)C(C)(C)C(=O)C(C)(C)C1(O)O[C@@H]1O[C@H](COC(=O)c2cc(O)c(O)c(O)c2)[C@@H](O)[C@H](O)[C@H]1O` (stereo partly drawn) belongs “inactive”; to `Cc1nn(C)c(COc2ccc(N3CCN(S(=O)(=O)N(C)C)CC3)cc2)c1-c1cccc2c(CCCOc3cccc4ccccc34)c(C(=O)O)n(CCN3CCOCC3)c12`, “inactive”; to `NCc1ccc(OCCCc2sc(-c3ccc4c(c3)/C(=N/Nc3nc5ccccc5s3)CCC4)nc2C(=O)O)cc1`, “inactive”.
For the compound `CC1(C)CC[C@]2(C(=O)O[C@@H]3O[C@H](CO)[C@@H](O)[C@H](O)[C@H]3O)CC[C@]3(C)C(=CCC4[C@@]5(C)C[C@@H](O)[C@H](O)[C@@](C)(CO)C5CC[C@]43C)C2C1` (stereo partly drawn), the Potency entry in [1] is “inactive”.
With `CC1C/C=C/C=C\CCCCC(O)C/C=C/C(=O)O1` (stereo not drawn), in experiment [1], the Potency entry is “inactive”.
As to `C/C=C/C=C/C(CC(=O)O)Nc1ccc(C=O)cc1` (stereo not drawn), the result in experiment [2], in experiment [4], in experiment [5], in [6], in [7] and in [8] was inactive. For the same compound, the compound was classed as inactive in experiment [9], in experiment [10], in experiment [11], in experiment [12], in [13] and in experiment [14]. Moreover, the call in [15], in experiment [16], in [17], in experiment [18] and in experiment [19] was inactive. For the same compound, the Potency in experiment [3] is 3.75 µM (active).
For the compound `O=C(/C=C/c1c(C(=O)O)[nH]c2cc(Cl)cc(Cl)c12)Nc1ccccc1`, the Potency entry in experiment [1] is “inactive”.
Still for that read-out and setting: with `OC[C@H]1O[C@@H](Oc2ccc(O)c3cccc(O)c23)[C@H](O)[C@@H](O)[C@@H]1O` the entry was “inactive”.
Still for that read-out and setting: with `Cc1c2oc3c(C)ccc(C(=O)N[C@@H]4C(=O)NC(C(C)C)C(=O)N5CCC[C@H]5C(=O)N(C)CC(=O)N(C)C(C(C)C)C(=O)O[C@@H]4C)c3nc-2c(C(=O)N[C@@H]2C(=O)NC(C(C)C)C(=O)N3CCC[C@H]3C(=O)N(C)CC(=O)N(C)C(C(C)C)C(=O)O[C@@H]2C)c(N)c1=O` (stereo partly drawn) (I: T[ξV]P[Sar][ξNMeV] / II: T[ξV]P[Sar][ξNMeV]; ester I:1-I:C, II:1-II:C; linker I:N-II:N via Actinocin(9to1)) the figure was 0.208 µM (active); with `CC(C)C1=CCC(C)(O)C(OC2OC(CO)C(O)C(O)C2O)C1` (stereo not drawn), “inactive”.
Consider `CC1=C2C(=O)O[C@@H](c3ccoc3)[C@]2(C)CCC1`, for which the result in experiment [2], in [20], in experiment [4], in experiment [5], in experiment [6] and in experiment [7] was inactive. For the same compound, the compound was classed as inactive in experiment [8], in experiment [9], in [10], in [11], in experiment [12] and in [13]. Also, the compound was classed as inactive in [14], in [15], in [16], in experiment [17], in [18] and in [19]. Besides, the Potency result in experiment [3] was “inactive”.
Take `CC(C)(O)C1CC=C(C(=O)OCC2OC(Oc3c(O)cc(C(=O)O)cc3O)C(O)C(O)C2O)CC1` (stereo not drawn): in experiment [1], the Potency entry is “inactive”.

For the origin of these results see PubChem BioAssay (NCATS).
